Bioassay records deposited in PubChem BioAssay by several laboratories.
LMP1 NFkB inh = EBV LMP1-driven NF-kappaB luciferase reporter inhibitors, primary screen, cell-based, luminescence, single point. inhibition, % at 12.5 µM. AID 504558, 2011. LMP1-induced NF-kappaB luciferase reporter cells. 0.69% of 350,000 active; in the data active = inhibition above about 41%
TWEAK-Fn14 inh = inhibitors of TWEAK-Fn14 signaling, primary screen, luciferase reporter cells, uHTS. TWEAK-stimulated Fn14 reporter cells, luciferase luminescence, 8 h. inhibition, % at 10 µM. 2% of 360,000 active; in the data active = inhibition above about 50%
HSF1 inhib = HSF1 inhibitors in luciferase reporter cells, primary screen, cell-based, NIH3T3, luminescence | NIH3T3-HGL HSE-luciferase, MG132-induced, luminescence 8 h; active compounds read low | 0.77% of 300,000 active | activity change, negative = inhibition, % at 7.5 µM (by protocol) | AID 2098, 2009;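 active = more than half of replicate wells show activity change below -50%, luminescence cut by over half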;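 note: luciferase reports HSF-1 transcriptional activity via heat shock element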
LGR2 inh = inhibitors of bursicon-induced LGR2 CRE-luciferase signal, primary screen, cell-based, HEK293, CRE-luciferase reporter, bursicon stimulation; Drosophila bursicon receptor LGR2 (rickets); bursicon-stimulated, 4 h; inhibition, % at 9.99 µM; 0.35% of 380,000 active; AID 720647, 2013;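 active = drop in luminescence signal, shown as inhibition above about 50% in the replicate tests, limit read from the data, passing the limit was not always enough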;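 note: agonist challenge used bursicon conditioned medium at about half maximal strength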
HSF-1 act = HSF-1 activators, primary screen, NIH3T3-HGL cells, MG132 stress, luminescence, single point; AID 504408, 2011; 1.7% of 300,000 active; activation, % at 9 µM; NIH3T3-HGL HSF-1 luciferase reporter, 8 h; 100% = twice DMSO control signal;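 active = mean replicate activation of at least 50% with a set share of replicates each reaching 50%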
TROY NFkB inh = inhibitors of TROY-driven NF-kB signaling, primary screen, Q293 LMP1-TROYcd cells, NF-kB luciferase, uHTS | Q293 LMP1-TROYcd NF-kB luciferase reporter, 4 h | inhibition, % at 10 µM | 0.98% of 360,000 active | AID 1347056, 2019;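 active = compounds whose plate-normalised and pattern-corrected inhibition of the luciferase reporter signal at the single screening dose is 50% or more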
A number is an active result. In the library only some 3.6% were active in any assay of this set; here they are far more common.

How did CN1C(=O)c2cc(NC(=O)c3cccc(F)c3)ccc2OC[C@H]2O[C@@H](CC(=O)NC3CCC3)CC[C@@H]21 do in these assays?
LGR2 inh: inactive

Results for COc1cccc(/C=N/NC(=O)CSCC(=O)Nc2ccccc2)c1O ?
LMP1 NFkB inh: 47; TWEAK-Fn14 inh: inactive; HSF1 inhib: inactive; LGR2 inh: inactive; HSF-1 act: inactive; TROY NFkB inh: inactive

Results for COc1ccc(C(=O)/C=C2\Sc3ccccc3N2C)cc1 ?
LMP1 NFkB inh: inactive; TWEAK-Fn14 inh: inactive; HSF1 inhib: inactive; LGR2 inh: inactive; HSF-1 act: 56; TROY NFkB inh: inactive

How did O=C(CCCN1C(=O)/C(=C/c2ccc3c(c2)OCO3)SC1=S)Nc1cccc(C(=O)O)c1 do in these assays?
LMP1 NFkB inh: inactive; TWEAK-Fn14 inh: 55.9; HSF1 inhib: inactive; LGR2 inh: inactive; HSF-1 act: inactive; TROY NFkB inh: inactive

Results for CCCc1cc(=O)[nH]c(SCC(=O)Nc2ccc(Br)cc2)n1 ?
LMP1 NFkB inh: inactive; TWEAK-Fn14 inh: inactive; HSF1 inhib: inactive; LGR2 inh: inactive; HSF-1 act: inactive; TROY NFkB inh: inactive

How did Cc1nnsc1S(=O)c1ccc(Cl)c(Cl)c1 (stereo unspecified) do in these assays?
LMP1 NFkB inh: inactive; TWEAK-Fn14 inh: inactive; HSF1 inhib: -80.8; LGR2 inh: inactive; HSF-1 act: inactive; TROY NFkB inh: inactive

What do the screens show for `NCCN1C(=O)S/C(=C\c2ccc3c(c2)OCO3)C1=O`?
LMP1 NFkB inh: inactive; TWEAK-Fn14 inh: 65.6; HSF1 inhib: inconclusive; LGR2 inh: inactive; HSF-1 act: inactive; TROY NFkB inh: 56.8

Results for Cc1nc(-c2ccc(C(=O)Nc3ccccc3F)cc2)cs1 ?
LMP1 NFkB inh: inactive; TWEAK-Fn14 inh: 90; HSF1 inhib: inactive; LGR2 inh: 83; HSF-1 act: inactive; TROY NFkB inh: 66

Results for COc1ccc(C(=O)/C=C/Nc2ccc([N+](=O)[O-])cc2C)c(OC)c1 ?
LMP1 NFkB inh: inactive; TWEAK-Fn14 inh: inactive; HSF1 inhib: inactive; HSF-1 act: inactive; TROY NFkB inh: inactive

What do the screens show for `COc1ccc(/C=C2\N=C(C)OC2=O)cc1[N+](=O)[O-]`?
LMP1 NFkB inh: 46; TWEAK-Fn14 inh: inactive; HSF1 inhib: inactive; LGR2 inh: inactive; HSF-1 act: inactive; TROY NFkB inh: inactive

How did Cn1c(=O)[nH]c(=O)c2c1nc(CN1CCOCC1)n2CCCc1ccccc1 do in these assays?
LMP1 NFkB inh: 84.6; TWEAK-Fn14 inh: inactive; HSF1 inhib: inactive; LGR2 inh: inactive; HSF-1 act: inactive; TROY NFkB inh: inactive

Results for CC(C)[C@H](NC(=O)[C@@H]1Cc2ccccc2CN1)C(=O)Nc1ccc2c(c1)OCCO2 ?
LMP1 NFkB inh: inactive; TWEAK-Fn14 inh: inactive; HSF1 inhib: inactive; LGR2 inh: inactive; HSF-1 act: inactive; TROY NFkB inh: inactive

How did CCOC(=O)/C=C/c1cnn(-c2ccccc2)c1 do in these assays?
LMP1 NFkB inh: inactive; TWEAK-Fn14 inh: inactive; HSF1 inhib: inactive; LGR2 inh: inactive; HSF-1 act: inactive; TROY NFkB inh: inactive

Results for C[C@H]1CCCCO[C@H](CN(C)S(=O)(=O)c2cn(C)cn2)[C@@H](C)CN([C@@H](C)CO)C(=O)c2cc(NC(=O)Nc3ccc4c(c3)OCO4)ccc2O1 ?
LGR2 inh: inactive

Results for O=C(O)C[C@H]1C[C@H]2c3cc(NC(=O)C4CCC4)ccc3O[C@H]2[C@H](CO)O1 ?
LGR2 inh: inactive

What do the screens show for `Nc1nc(CSc2ncn(-c3ccccc3)n2)cs1`?
LMP1 NFkB inh: inactive; TWEAK-Fn14 inh: inactive; HSF1 inhib: -86; LGR2 inh: inactive; HSF-1 act: inactive; TROY NFkB inh: inactive

Results for CCC(=O)N1[C@H](CO)[C@H](c2ccc(C3=CCCC3)cc2)[C@H]1CNC(=O)CN(C)C ?
LGR2 inh: inactive

What do the screens show for `COc1ccc(/C=N/NC(=O)c2cnccn2)cc1O`?
LMP1 NFkB inh: inactive; TWEAK-Fn14 inh: inactive; HSF1 inhib: inactive; LGR2 inh: inactive; HSF-1 act: inactive; TROY NFkB inh: inactive

How did CCC(=O)Nc1ccc(SC#N)cc1C do in these assays?
LMP1 NFkB inh: inactive; TWEAK-Fn14 inh: inactive; HSF1 inhib: inactive; LGR2 inh: inactive; HSF-1 act: inactive; TROY NFkB inh: inactive

How did CC(C)c1cc2c(c(O)c1O)[C@@]13CCCC(C)(C)C1CC2OC3=O (stereo partly specified) do in these assays?
LMP1 NFkB inh: inactive; TWEAK-Fn14 inh: inactive; HSF1 inhib: inactive; LGR2 inh: inactive; HSF-1 act: 66; TROY NFkB inh: inactive

How did CC(NC(=O)c1ccc(C(C)(C)C)cc1)C(c1cccs1)N1CCOCC1 (stereo unspecified) do in these assays?
LMP1 NFkB inh: inactive; TWEAK-Fn14 inh: inactive; HSF1 inhib: inactive; LGR2 inh: inactive; HSF-1 act: 69.1; TROY NFkB inh: inactive

Results for CN(C)/C=N/C(=S)Nc1ccccc1Cl ?
LMP1 NFkB inh: inactive; TWEAK-Fn14 inh: inactive; TROY NFkB inh: inactive

How did C[C@H](CO)N1C[C@H](C)[C@@H](CN(C)C(=O)Nc2ccc(F)cc2)Oc2ncc(Br)cc2C1=O do in these assays?
LGR2 inh: inactive

How did CC(C)C(=O)N1CCN(c2ccccc2NC(=O)c2ccc([N+](=O)[O-])o2)CC1 do in these assays?
LMP1 NFkB inh: inactive; TWEAK-Fn14 inh: inactive; HSF1 inhib: inactive; LGR2 inh: inactive; HSF-1 act: 80; TROY NFkB inh: inactive

How did O=C(C[C@@H]1C[C@@H]2c3cc(NC(=O)Nc4ccccc4F)ccc3O[C@@H]2[C@@H](CO)O1)NCC1CC1 do in these assays?
LGR2 inh: inactive

What do the screens show for `CCOC(=O)c1c(NC(=S)N2CCCCC2)sc2c1CCN(C(=O)OCC)C2`?
TWEAK-Fn14 inh: inactive; HSF1 inhib: inactive; HSF-1 act: 121; TROY NFkB inh: inactive

Results for C[C@H]1CN([C@@H](C)CO)S(=O)(=O)c2ccc(C#CCN(C)C)cc2O[C@@H]1CN(C)Cc1ccccn1 ?
LGR2 inh: inactive

How did C[C@@H]1CN([C@@H](C)CO)S(=O)(=O)c2ccc(C3=CCCC3)cc2O[C@@H]1CN(C)Cc1ccccn1 do in these assays?
LGR2 inh: inactive

What do the screens show for `Cc1cccc2nc(COc3ccc(-c4ccccc4)cc3)cn12`?
HSF1 inhib: inactive; HSF-1 act: 65

What do the screens show for `O=C(C[C@H]1C=C[C@H](NC(=O)C2CCC2)[C@@H](CO)O1)NC1CCC1`?
LGR2 inh: inactive

Results for O=C(NCCc1ccc(Cl)cc1)c1ccc2c(c1)OCCO2 ?
LMP1 NFkB inh: inactive; TWEAK-Fn14 inh: 54; HSF1 inhib: inactive; LGR2 inh: 58; HSF-1 act: inactive; TROY NFkB inh: inactive

Results for Cc1ccc(S(=O)(=O)N[C@@H]2CC[C@@H](CC(=O)NCc3ccncn3)O[C@@H]2CO)cc1 ?
LGR2 inh: inactive

Results for O=C(O)c1cccc(N/N=C/c2ccc(F)c(F)c2)c1 ?
LMP1 NFkB inh: inactive; TWEAK-Fn14 inh: inactive; HSF1 inhib: inactive; LGR2 inh: inactive; HSF-1 act: inactive; TROY NFkB inh: inactive
